Experiment [1] can be described thus: qHTS assay to identify small molecule agonists of the sonic hedgehog signaling (Shh) pathway (AID 1259368; calls by dose curve;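 further: NIH/3T3-derived 3T3Gli1-Luc cells carrying a stable Gli1-driven firefly luciferase reporter; series mostly up to about 92 µM; nearly all actives have a fitted effect of over 15% in size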). Put shortly: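 Steps: seed 3T3 Gli1-Luc cells, incubate 4 hr at 37 C, pin-transfer compounds in DMSO alongside a positive control, incubate 24 hr, add luciferase detection reagent, wait 30 min at room temperature, read luminescence.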
A general note: Quantitative high-throughput screening tests each substance at several concentrations.

The nature of experiment [2]: qHTS assay to identify small molecule antagonists of the sonic hedgehog signaling (Shh) pathway (AID 1259369; calls by dose curve; further: nearly all actives have a fitted effect of over 45% in size). Put shortly:
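Inhibition of Shh signalling is measured as reduced Gli1-response-element firefly luciferase output in an NIH/3T3-derived stable reporter clone stimulated with conditioned medium for 24hr.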

The target of experiment [3] is Estrogen receptor beta (Homo sapiens) (UniProt Q92731). Nature of the experiment: qHTS assay to identify small molecule agonists of the estrogen receptor beta (ER-beta) signaling pathway (AID 1259377; active means well fitted activation curve with a large enough effect in the signal ratio in the repeat runs, not every such curve was filed as active; the % refers to the signal ratio). A digest of the protocol: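 ER-beta-UAS-bla HEK293T cells in medium with 2% charcoal-stripped FBS were exposed to compounds for 16 h at 37C. Beta-lactamase reporter activity was read as fluorescence after 2 h with LiveBLAzer B/G FRET substrate at room temperature.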
Estrogen receptor beta (Homo sapiens), sequence (Q92731 whole entry, looked up): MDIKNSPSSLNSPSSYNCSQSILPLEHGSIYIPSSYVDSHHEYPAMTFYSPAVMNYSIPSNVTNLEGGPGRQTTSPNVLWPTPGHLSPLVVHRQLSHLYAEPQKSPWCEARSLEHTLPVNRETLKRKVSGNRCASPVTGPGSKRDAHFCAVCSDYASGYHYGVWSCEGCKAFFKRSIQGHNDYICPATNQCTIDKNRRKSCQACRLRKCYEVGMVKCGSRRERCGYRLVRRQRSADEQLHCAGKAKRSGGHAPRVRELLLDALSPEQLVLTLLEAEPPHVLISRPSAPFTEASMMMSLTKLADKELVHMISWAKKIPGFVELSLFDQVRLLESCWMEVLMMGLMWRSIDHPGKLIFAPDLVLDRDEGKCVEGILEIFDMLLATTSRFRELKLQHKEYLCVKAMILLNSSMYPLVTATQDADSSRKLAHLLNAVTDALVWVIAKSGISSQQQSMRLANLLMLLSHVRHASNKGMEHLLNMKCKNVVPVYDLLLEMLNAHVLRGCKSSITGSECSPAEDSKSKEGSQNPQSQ

For experiment [4] the target is unchanged. As to the kind of experiment: qHTS assay to identify small molecule antagonists of the estrogen receptor beta (ER-beta) signaling pathway (AID 1259378; active means well fitted inhibition curve with a large enough effect in the signal ratio in the repeat runs, not every such curve was filed as active; the % refers to the signal ratio). Put shortly:
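ER-beta-UAS-bla HEK293T cells in 2% charcoal-stripped FBS medium treated with compound plus 1nM final 17-beta-estradiol for 16 hr at 37C. Beta-lactamase reporter read by FRET substrate fluorescence after 2 hours at room temperature.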

Experiment [5] can be described thus: qHTS assay to identify small molecule agonists of the androgen receptor (AR) signaling pathway in the presence of an antagonist - cell viability counter screen (AID 1259379).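 Further: MDA-kb2 human breast cancer cells carrying an MMTV luciferase reporter; series mostly up to about 92 µM; nearly all actives have a fitted effect of over 25% in size.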 Put shortly: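 Fluorescence from CellTiter-Fluor, added after 15 hr and read 1 hr later, gave cell viability. Cells were MDA-kb2 exposed to compounds (15 concentrations) in the presence of 3.0uM nilutamide at 37C, 0% CO2.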

Experiment [6] in a line: qHTS assay to identify small molecule agonists of the estrogen receptor beta (ER-beta) signaling pathway - cell viability counter screen (AID 1259380). Further: nearly all actives have a fitted effect of over 30% in size. Put shortly: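 Same-well viability counter screen. Cells: ER-beta-UAS-bla HEK293T, plated 6 hr before compound, in 2% charcoal-stripped FBS. Compound exposure 16 hr, 37C; viability by CellTiter-Glo luminescence after 30 min at room temperature.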

Experiment [7] in a line: qHTS assay to identify small molecule antagonists of the estrogen receptor beta (ER-beta) signaling pathway - cell viability counter screen (AID 1259382). Further: series mostly up to about 92 µM; nearly all actives have a fitted effect of over 55% in size. A digest of the protocol: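 Following a 6 hr plating period, HEK293T cells carrying a UAS-driven beta-lactamase reporter under ER-beta control received compounds and 1nM E2 (final). After 16 hr at 37C and 2 hr substrate loading, CellTiter-Glo luminescence indicated viability.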

Experiment [8] addresses Estrogen receptor (Homo sapiens) (UniProt P03372). Nature of the experiment: qHTS assay to identify small molecule agonists of the estrogen receptor alpha (ER-alpha) signaling pathway in the presence of an antagonist (AID 1259383; calls by dose curve; further: top concentration of the series differs between compounds; nearly all actives have a fitted effect of over 15% in size). A digest of the protocol:
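Cells are hormone-deprived for 5 days (charcoal-stripped FBS, no phenol red), plated for 24hr, spiked with 10.0nM ICI-182,780, then dosed at 15 concentrations. After 22hr at 37C, ONE-Glo luminescence reports ERE-luciferase activity.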

Experiment [9] can be described thus: qHTS assay to identify small molecule agonists or antagonists of the thyroid stimulating hormone receptor (TSHR) signaling pathway - wild type cell line counter screen (AID 1259384; calls by dose curve). Put shortly: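 Wild-type Hek293 cells, 800/well, 18 h at 37C, then compound with Ro20-1724 for 30 min RT. cAMP by HTRF (cAMP-d2/anti-cAMP cryptate), 1 h RT, fluorescence read. 15 concentrations, triplicates.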

For experiment [10], the target named is Thyrotropin receptor (Homo sapiens) (UniProt P16473). As to the kind of experiment: qHTS assay to identify small molecule antagonists of the thyroid stimulating hormone receptor (TSHR) signaling pathway (AID 1259385; calls by dose curve; further: nearly all actives have a fitted effect of over 20% in size). Put shortly:
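TSHR-HEK293 cells (800/well) plated 18 h, then compounds with Ro20-1724 and TSH at 1.5 ng/mL final, 30 min at room temperature. cAMP quantified by HTRF (cAMP-d2/anti-cAMP-cryptate, 1 h); 15 concentrations in triplicate.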

Experiment [11] can be described thus: qHTS assay to identify small molecule agonists of the estrogen receptor alpha (ER-alpha) signaling pathway in the presence of an antagonist - cell viability counter screen (AID 1259386).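 Further: series mostly up to about 92 µM; cells exposed to compounds for 22 h at 37 °C before the viability read; nearly all actives have a fitted effect of over 30% in size.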 Put shortly:
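Cells are starved of estrogens for 5 days in charcoal-stripped serum, seeded for 24hr and co-treated with ICI-182,780 (10.0nM final) and test compounds. After 22hr at 37C, viability is read as CellTiter-Fluor fluorescence.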

Experiment [12] concerns the target Progesterone receptor (Homo sapiens) (UniProt P06401). Nature of the experiment: qHTS assay to identify small molecule antagonists of the progesterone receptor (PR) signaling pathway (AID 1346795; active means well fitted inhibition curve with a large enough effect in the signal ratio in the repeat runs, not every such curve was filed as active; the % refers to the signal ratio; further: potency means the concentration at half of the fitted maximal effect). A digest of the protocol:
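PR-UAS-bla HEK293T cells with beta-lactamase reporter under UAS control, in 2% charcoal-stripped FBS, treated with compounds plus 1 nM promegestone (R5020, final) for 16 hr at 37C. Read-out: FRET beta-lactamase substrate fluorescence after 2 hr at room temperature.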

Experiment [13] can be described thus: qHTS assay to identify small molecule antagonists of the progesterone receptor (PR) signaling pathway - cell viability counter screen (AID 1346798). Further: series mostly up to about 92 µM; nearly all actives have a fitted effect of over 50% in size. Put shortly: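 PR-UAS-bla HEK293T cells, 3,000/well in 2% charcoal-stripped FBS medium, dosed with compounds plus R5020 agonist and incubated 16 h at 37C. Viability then measured in the same wells by CellTiter-Glo luminescence after 30 min at RT.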

A short description of experiment [14]: qHTS assay to identify small molecule agonists of the progesterone receptor (PR) signaling pathway - cell viability counter screen (AID 1346799; calls by dose curve; further: nearly all actives have a fitted effect of over 45% in size). Put shortly:
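Counter screen in the PR-UAS-bla HEK293T wells (2% charcoal-stripped FBS, 16 h compound exposure at 37 C) after the bla read. CellTiter-Glo added, 30 min at room temperature, luminescence read as cell viability.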

Experiment [15] in a line: qHTS assay to identify small molecule agonists of the TGF-beta/Smad signaling pathway - cell viability counter screen (AID 1346829). Further: top concentration of the series differs between compounds; nearly all actives have a fitted effect of over 45% in size. A digest of the protocol:
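HEK 293T SBE-bla line, 5 hr compound exposure at 37 C, multiplexed CellTiter-Glo viability read by luminescence.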

Experiment [16] in a line: qHTS assay to identify small molecule agonists of the TGF-beta/Smad signaling pathway (AID 1346859; active means well fitted activation curve with a large enough effect in the signal ratio in the repeat runs, not every such curve was filed as active; the % refers to the signal ratio; further: series mostly up to about 77 µM). A digest of the protocol:
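SBE-bla HEK293T cells plated overnight, then compound exposure for 5 h at 37 C. Beta-lactamase reporter read with LiveBLAzer B/G FRET substrate after 2 h at room temperature, fluorescence at 405 nm excitation, 460/530 nm emission.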

Experiment [17] deals with Thyrotropin-releasing hormone receptor (Homo sapiens) (UniProt P34981). As to the kind of experiment: qHTS assay to identify small molecule antagonists of the thyrotropin-releasing hormone receptor (TRHR) signaling pathway (AID 1346877; active means well fitted inhibition curve with a large enough effect in the repeat runs, not every such curve was filed as active; further: series mostly up to about 51 µM). Put shortly: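 Cells (TRHR-HEK293) are plated and kept 18 h at 37 °C/5% CO2. A calcium-sensitive dye is added for 2 h, compound follows for 5 min at room temperature, and TRH is then given at 1 nM final.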
Thyrotropin-releasing hormone receptor (Homo sapiens), sequence (P34981 whole entry, looked up): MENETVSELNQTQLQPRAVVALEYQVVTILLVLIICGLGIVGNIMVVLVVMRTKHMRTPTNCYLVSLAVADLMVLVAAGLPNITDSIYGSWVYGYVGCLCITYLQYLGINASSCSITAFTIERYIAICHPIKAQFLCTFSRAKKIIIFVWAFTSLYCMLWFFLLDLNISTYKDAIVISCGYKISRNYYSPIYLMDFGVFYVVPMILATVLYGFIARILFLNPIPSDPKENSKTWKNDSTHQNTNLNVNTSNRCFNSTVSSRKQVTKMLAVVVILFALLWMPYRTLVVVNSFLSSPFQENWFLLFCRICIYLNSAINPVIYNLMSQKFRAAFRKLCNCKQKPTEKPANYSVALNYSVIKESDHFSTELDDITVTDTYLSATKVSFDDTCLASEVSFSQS

Experiment [18] can be described thus: qHTS assay to identify small molecule antagonists of the TGF-beta/Smad signaling pathway - cell viability counter screen (AID 1346824). Further: nearly all actives have a fitted effect of over 50% in size. Put shortly:
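SBE-bla HEK 293T cells, incubated overnight, then compound plus 0.25 ng/mL TGF-beta1 (stock added) for 5 hr at 37 C. Viability was read in the same wells by CellTiter-Glo luminescence after 30 min at room temperature.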

Experiment [19] addresses Progesterone receptor (Homo sapiens) (UniProt P06401). As to the kind of experiment: qHTS assay to identify small molecule agonists of the progesterone receptor (PR) signaling pathway (AID 1346784; calls by dose curve; further: nearly all actives have a fitted effect of over 30% in size). Put shortly:
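PR-UAS-bla HEK 293T cells (beta-lactamase reporter under UAS) in 2% charcoal-stripped FBS, dosed with 23 nL compound after 6 hr, incubated 16hr at 37C. LiveBLAzer B/G FRET substrate added, fluorescence read after 2 hours.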

A number with no mark means an inactive call. Results filed as inconclusive are left out. Active and inactive are the calls of the source. Unless noted, the call rests on the fitted dose curve; in most records, active means well fitted curve in the direction sought with a large enough effect in the repeat runs; inconclusive means weak or mixed curves; inactive means no such curve, though single readings can be large; an effect the other way counts as inactive or inconclusive.
On the % scale 0 is the no-effect control and ±100 the full control effect.

Thyrotropin receptor (Homo sapiens), sequence (P16473 whole entry, looked up): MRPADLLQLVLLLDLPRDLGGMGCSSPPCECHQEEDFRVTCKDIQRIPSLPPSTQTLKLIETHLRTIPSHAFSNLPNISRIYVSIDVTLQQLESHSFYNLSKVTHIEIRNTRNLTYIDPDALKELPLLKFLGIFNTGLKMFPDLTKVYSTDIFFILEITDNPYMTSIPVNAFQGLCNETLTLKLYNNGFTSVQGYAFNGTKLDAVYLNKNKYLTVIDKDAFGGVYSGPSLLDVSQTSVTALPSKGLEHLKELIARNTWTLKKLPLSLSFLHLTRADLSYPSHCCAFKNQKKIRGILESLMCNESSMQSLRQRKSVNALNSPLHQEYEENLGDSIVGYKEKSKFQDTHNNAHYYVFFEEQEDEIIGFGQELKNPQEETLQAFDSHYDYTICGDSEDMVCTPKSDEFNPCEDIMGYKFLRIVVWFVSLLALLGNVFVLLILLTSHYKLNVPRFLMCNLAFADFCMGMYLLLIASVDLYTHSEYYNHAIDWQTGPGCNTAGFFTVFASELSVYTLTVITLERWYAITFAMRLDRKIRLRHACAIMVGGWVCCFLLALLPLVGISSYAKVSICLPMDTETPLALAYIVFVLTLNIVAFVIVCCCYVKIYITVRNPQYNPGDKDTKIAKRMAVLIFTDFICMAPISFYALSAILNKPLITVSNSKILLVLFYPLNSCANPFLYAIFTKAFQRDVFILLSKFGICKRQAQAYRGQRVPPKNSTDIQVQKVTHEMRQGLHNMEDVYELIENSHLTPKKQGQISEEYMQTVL
Estrogen receptor (Homo sapiens), sequence (P03372 whole entry, looked up): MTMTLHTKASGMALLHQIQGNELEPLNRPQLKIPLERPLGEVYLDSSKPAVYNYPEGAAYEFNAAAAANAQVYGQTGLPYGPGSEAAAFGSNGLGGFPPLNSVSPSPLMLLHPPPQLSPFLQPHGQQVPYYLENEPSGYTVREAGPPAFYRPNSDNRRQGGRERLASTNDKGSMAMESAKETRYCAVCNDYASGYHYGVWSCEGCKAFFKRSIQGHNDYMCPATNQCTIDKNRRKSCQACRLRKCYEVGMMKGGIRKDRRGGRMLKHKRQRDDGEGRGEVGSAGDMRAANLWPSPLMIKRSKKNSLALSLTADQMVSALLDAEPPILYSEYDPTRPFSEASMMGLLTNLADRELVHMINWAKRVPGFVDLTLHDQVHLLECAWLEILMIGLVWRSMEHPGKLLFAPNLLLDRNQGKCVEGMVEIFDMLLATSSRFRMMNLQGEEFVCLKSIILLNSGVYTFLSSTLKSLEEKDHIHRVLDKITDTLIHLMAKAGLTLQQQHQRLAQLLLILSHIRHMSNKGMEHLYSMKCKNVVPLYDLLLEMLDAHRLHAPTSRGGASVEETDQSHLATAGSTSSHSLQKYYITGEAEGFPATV
Progesterone receptor (Homo sapiens), sequence (P06401 whole entry, looked up): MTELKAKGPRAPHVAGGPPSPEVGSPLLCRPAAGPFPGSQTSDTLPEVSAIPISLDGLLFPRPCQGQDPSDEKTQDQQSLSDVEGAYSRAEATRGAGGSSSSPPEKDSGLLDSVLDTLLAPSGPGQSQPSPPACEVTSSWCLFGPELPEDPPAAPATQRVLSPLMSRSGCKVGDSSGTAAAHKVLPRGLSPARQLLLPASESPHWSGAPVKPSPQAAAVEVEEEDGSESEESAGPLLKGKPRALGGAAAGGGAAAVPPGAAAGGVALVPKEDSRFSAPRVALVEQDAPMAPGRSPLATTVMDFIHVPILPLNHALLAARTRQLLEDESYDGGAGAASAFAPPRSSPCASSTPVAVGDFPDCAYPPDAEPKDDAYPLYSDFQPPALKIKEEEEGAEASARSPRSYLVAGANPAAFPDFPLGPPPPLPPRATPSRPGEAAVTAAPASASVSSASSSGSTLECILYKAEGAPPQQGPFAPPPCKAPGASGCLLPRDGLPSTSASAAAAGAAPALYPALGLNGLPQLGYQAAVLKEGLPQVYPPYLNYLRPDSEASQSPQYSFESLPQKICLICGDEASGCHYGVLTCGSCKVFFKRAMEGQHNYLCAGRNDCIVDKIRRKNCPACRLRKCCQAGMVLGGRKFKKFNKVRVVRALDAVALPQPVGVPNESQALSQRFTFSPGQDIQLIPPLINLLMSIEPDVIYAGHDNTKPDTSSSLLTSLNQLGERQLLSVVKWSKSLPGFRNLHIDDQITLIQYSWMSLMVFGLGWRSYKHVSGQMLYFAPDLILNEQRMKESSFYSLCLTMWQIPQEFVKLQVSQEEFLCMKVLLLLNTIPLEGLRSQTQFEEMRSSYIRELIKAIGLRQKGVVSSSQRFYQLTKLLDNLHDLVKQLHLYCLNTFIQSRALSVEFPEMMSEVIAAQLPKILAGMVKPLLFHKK

Consider `CC1CCN(CCCC(=O)c2ccc(F)cc2)CC1`, for which the Potency result in [1], in experiment [2], in [4], in experiment [5], in [6] and in experiment [7] was “inactive” each time. Also, the Potency result in experiment [8], in [10], in [12], in experiment [13] and in [14] was “inactive” in each case. Moreover, the outcome in experiment [3], in [9], in experiment [11], in [15], in experiment [16] and in experiment [17] was inactive.
As for `CCN(CC)S(=O)(=O)c1ccc(C(=O)O)cc1`, the Potency result in [1], in experiment [2], in experiment [4], in experiment [5], in experiment [6] and in [8] was “inactive” each time. Moreover, the Potency result in experiment [10], in experiment [12], in experiment [13] and in experiment [14] was “inactive” throughout. Further, the compound was called inactive in [3], in experiment [9], in experiment [11], in experiment [18], in experiment [15] and in experiment [16]. In experiment [17], the call was inactive.
With `C=C(C)C(=O)OCCCCCCCCCCCCCCCCCC`, the activity change in experiment [1] was -0.0741% [at 18.9 µM, active compounds read high]. Moreover, the activity change, negative = inhibition in [2] was 6.62% [at 19 µM]; in experiment [10] it was 0.559% [at 19 µM]; in experiment [12] it was -2.15% [at 18.9 µM]. Further, the activation in experiment [3] is 0.356% [at 19 µM]; in [8] it was 0.0113% [at 19 µM]; in experiment [19], 1.29% [at 19 µM]; in [16], 6.67% [at 15.8 µM]. Further, the activity, negative = inhibition in experiment [4] is -0.254% [at 19 µM]; in experiment [17], -4.03% [at 10.5 µM]. Moreover, the activity change, negative = cytotoxicity in experiment [5] was 0.335% [at 19 µM]; in [6] it was -0.0598% [at 19 µM]; in experiment [11] it was -3.47% [at 19 µM]; in [13], 16.4% [at 18.9 µM]; in experiment [14], 3.91% [at 19 µM]; in experiment [15], 16.7% [at 15.8 µM]. Moreover, the cAMP activity change in experiment [9] is -1.57% [at 18.9 µM]. The viability change, negative = cytotoxic in experiment [18] is 11% [at 15.8 µM].
Consider `O=[N+]([O-])c1ccc(Oc2ccc([N+](=O)[O-])cc2)cc1`, for which the Potency result in experiment [1], in experiment [2], in [4], in experiment [5], in experiment [6] and in experiment [7] was “inactive” each time. Further, the Potency result in [8] and in [19] was “inactive” each time. The call in [3], in experiment [11], in experiment [18] and in experiment [16] was inactive. Moreover, in experiment [12], the Potency was 3.94 µM (active).
`OC[C@H]1O[C@@H]2O[C@H]3[C@H](O)[C@@H](O)[C@@H](O[C@H]4[C@H](O)[C@@H](O)[C@@H](O[C@H]5[C@H](O)[C@@H](O)[C@@H](O[C@H]6[C@H](O)[C@@H](O)[C@@H](O[C@H]7[C@H](O)[C@@H](O)[C@@H](O[C@H]8[C@H](O)[C@@H](O)[C@@H](O[C@H]9[C@H](O)[C@@H](O)[C@@H](O[C@H]1[C@H](O)[C@H]2O)O[C@@H]9CO)O[C@@H]8CO)O[C@@H]7CO)O[C@@H]6CO)O[C@@H]5CO)O[C@@H]4CO)O[C@@H]3CO`: the Potency result in experiment [1], in [2], in experiment [4], in experiment [5], in experiment [6] and in experiment [7] was “inactive” in each case. Besides, the Potency entry in [10], in experiment [13] and in experiment [14] was “inactive” in each case. Further, the compound was classed as inactive in [3], in [9], in [11], in experiment [15], in experiment [16] and in [17].
As for `CCCOc1ccccc1-c1nc2n[nH]nc2c(=O)[nH]1`, the Potency result in [1], in [2], in experiment [4], in experiment [5], in [6] and in experiment [7] was “inactive” throughout. In addition, the Potency result in experiment [8], in experiment [19], in experiment [12] and in [14] was “inactive” throughout. For the same compound, the compound was classed as inactive in [3], in experiment [9], in [18], in experiment [15] and in experiment [17].
Regarding `c1ccc(CCCc2ccccn2)cc1`, the Potency entry in experiment [1], in experiment [2], in experiment [4], in experiment [5], in experiment [6] and in [7] was “inactive” throughout. Moreover, the Potency result in [10], in experiment [19], in [12], in experiment [13] and in [14] was “inactive” throughout. Moreover, the outcome in [3], in [9], in experiment [11], in experiment [18], in experiment [15] and in experiment [16] was inactive. The result in experiment [17] was inactive.

The values are drawn from PubChem BioAssay (Tox21).
